Measurements: ChEMBL document CHEMBL3988442, “University of Dundee, Small-Polar-MMV Screening Library” (2021)
About 1,200 (3.2%) of roughly 38,000 compounds showed an effect of 50% or more. The median lay at about -58%. This excerpt belongs to a sample that is enriched for strong results.

Each compound was assayed on Plasmodium falciparum (assay: Calibr Malaria Delayed Death Assay SOP). Settings: concentration 4.99e-06 (unit not given; other assays of the set use mol/L).
Format: functional, organism-based
Parameters: scale not given: in the data most compounds retested in dose-response had high values

Row | SMILES | Percent Effect [%]
1 | Cc1nonc1CN(C)Cc1nc(-c2cccc(F)c2F)oc1C | -82.79
2 | NCC1Cc2cc(-c3cncc(C(=O)N4CCOCC4)n3)cc(Cl)c2O1 (configuration not stated) | -15.5
3 | O=C(O)C(F)(F)F.O=C(O)C(F)(F)F.c1cncc(CO[C@H]2CN(Cc3ccco3)[C@@H]3COC[C@H]23)c1 | -20
4 | CC(=O)C1(c2ccccc2)CCN(C(=O)C2CNCCO2)CC1 (configuration not stated) | -83.28
5 | O=C(Cn1nc(Br)nc1Br)N1CCCCC1 | -129.7
6 | Cc1nc[nH]c1CN(Cc1ccccc1)Cc1nccs1 | 74.62
7 | O=C(O)CCNC(=O)C1(c2cccc(Br)c2)CCOCC1 | -140.1
8 | O=C(CN1C[C@H]2CC[C@@H]1CN(Cc1ccccn1)C2)NCc1cccs1 | 67.17
9 | O=C(O)C(F)(F)F.O=C1C[C@H]2[C@@H](CCN2C(=O)c2ccoc2)N1CCN1CCOCC1 | -16.54
10 | CC(Cn1cccn1)NCc1csc(Cc2ccccc2)n1 (configuration not stated) | 5.726
11 | COCCN(Cc1ccccc1)C(=O)c1csc(-c2nnc[nH]2)n1 | -56.87
12 | CSC(C)(C)CNC(=O)NC1CCN(CC2CC2)C1 (configuration not stated) | -39.54
13 | Cc1nc(CN2CCO[C@H]3[C@@H](Oc4ccccn4)CC[C@@H]32)cs1.O=C(O)C(F)(F)F.O=C(O)C(F)(F)F | -51.07
14 | O=C(Nc1nncs1)N1CCC(c2ccc(O)cc2)CC1 | -154
15 | CC(C)N1CCC(CNC(=O)CCc2cc(F)ccc2F)C1 (configuration not stated) | 6.837
16 | O=C(CCO)N1CCC2(CCc3ccc(-c4ccoc4)cc32)CC1 | -85.78
17 | CC(C)[C@H](NC(=O)NC1CCS(=O)(=O)C1)C(=O)NCc1ccccc1 (some centres not stated) | -124.5
18 | CN(Cc1ccsc1)c1nc(-c2ccccn2)nc2c1CCNCC2 | 79.12
19 | Cc1ccc(NC2CCN(C(=O)COC3CCCC3)CC2)nn1 | -115.6
20 | Cc1nc(-c2ccco2)ccc1C(=O)NCCC(=O)N1CCCCC1 | -60.18
21 | CC(C)CC(C)NC1CCN(c2ccc(-c3cscn3)cc2)CC1 (configuration not stated) | -115.7
22 | CCCOc1cc(C)ccc1NC(=O)NCCNC(=O)C(C)C | -67.23
23 | O=c1n(CCNCc2ccc3ccccc3c2)nc2ccccn12 | -86.86

Row | SMILES | Percent Effect [%]
24 | COc1ccc(-c2c(C(C)C)nn3c(=N)c(C#N)n[nH]c23)cc1 | -149.3
25 | COc1ccccc1CNC(=O)COc1ccc2c(c1)OCC2O (configuration not stated) | -166.7
26 | Cc1ccc(N2CC[C@H]3C[C@H](C(=O)NCc4ccco4)O[C@H]3C2)nn1.O=C(O)C(F)(F)F | -18.7
27 | COc1cc(C)sc1C(=O)NCCNc1ccccc1 | 14.03
28 | CN(CCCOc1ccccc1)C(=O)c1csc(-c2nnc[nH]2)n1 | 76.91
29 | COc1ccccc1CN1C[C@@H]2COC[C@]2(COc2cccnc2)C1.O=C(O)C(F)(F)F.O=C(O)C(F)(F)F | 52.99
30 | CC(=O)N1CCCC2(C1)CN(C(=O)Cc1ccccc1)CCO2 (configuration not stated) | -122.2
31 | COc1ccc(CN(Cc2cncn2C)CC2CCCO2)cc1.O=C(O)CC(O)(CC(=O)O)C(=O)O (configuration not stated) | -5.826
32 | CNC(C)Cc1ccccc1Sc1ccc(O)cc1.Cl (configuration not stated) | 87.88
33 | CC(C)n1cc(-c2nc3cc(S(=O)(=O)N4CCCC4)ccc3n2C)cn1 | -92.66
34 | CC1CCCCN1C(=O)COCc1nc(-c2ccncc2)no1 (configuration not stated) | -64.65
35 | COCCN1CCCC2(CCN(Cc3nnc(C4CC4)o3)C2)C1=O (configuration not stated) | -62.36
36 | CC(C)COC(=O)N1[C@@H](c2ccco2)[C@@H](CO)C[C@]12CCCCNC2=O | -86.33
37 | CN(Cc1cc2n(n1)CCNC2)Cc1n[nH]c2c1CCC2 | -20.1
38 | CN(C)CC(=O)N1CCC2(CCc3cc(-c4cccnc4)ccc32)CC1.O=C(O)C(F)(F)F.O=C(O)C(F)(F)F | 79.5
39 | Cn1c(CC(=O)O)c(Sc2ccccc2)c2ccccc21 | -130
40 | CC(C)(CNC(=O)C1(c2cccc(Br)c2)CCOCC1)C(=O)O | -116.6
41 | CNCC(=O)NC1CC(C)(C)Cc2nc(C(C)(C)C)ncc21 (configuration not stated) | 3.513
42 | CC(C)c1nn(C)c(N(C)C)c1CNCC(O)c1ccccc1 (configuration not stated) | -60.19
43 | Cc1cc(C(=O)N2CCN(c3nc4c(C)cccc4s3)CC2)no1 | -18.05
44 | OC1(CNCc2ccc(F)c(C(F)(F)F)c2)CCSCC1 | 54.72
45 | Cc1cc(C(=O)NCc2ccco2)nn1C | -62.29
46 | O=C1CCCN1Cc1ncn2c1CN(C(=O)Cc1ccccc1)CCC2 | -76.95

Row | SMILES | Percent Effect [%]
47 | Cc1cnc(N2CCC3(CCN(CC4CC4)C3=O)CC2)nc1 | -170.6
48 | CCSc1ncc(-c2cc(C3CCC3)nc(N)c2C#N)cn1 | -33.43
49 | CC(C)Oc1ncccc1CNC(=O)c1ccc(=O)[nH]n1 | -94.73
50 | COc1ccc(CCN)cc1-c1ccc(C(N)=O)cc1 | 6.686
51 | Cc1cccc(CN2CC[C@@H]3O[C@@H](C(=O)N4CCN(C)CC4)C[C@@H]32)c1 | 7.549
52 | O=S(=O)(NC[C@H]1C[C@@H]2CCN1C[C@@H]2CN1CCOCC1)c1ccccc1 | -72.09
53 | Cc1cnn(CC2CCCCN2C(=O)c2cccc(C(N)=O)c2)c1 (configuration not stated) | -136.1
54 | Cc1ccc2nc(CN(C)Cc3n[nH]c4c3CCCCC4)[nH]c2c1C | 85.65
55 | Fc1cccc(C2(CNC3CCSC3)CCOCC2)c1 (configuration not stated) | -47.45
56 | COc1ccc(NC(=O)C(c2cccc(F)c2)N2CCOCC2)cc1 (configuration not stated) | -6.296
57 | Cc1nn(C)c(Oc2ccccc2)c1CNC1CCCCNC1=O (configuration not stated) | -0.05055
58 | Cc1ccc(C(C(=O)NCCN2CCCCCC2)N(C)C)cc1 (configuration not stated) | 58.29
59 | COCC(Nc1nc(N(C)C)nc2c1CCNCC2)c1ccccn1 (configuration not stated) | -46.74
60 | Cc1cc(C(C)(O)CNC(=O)CCn2ccnc2C(C)C)c(C)o1 (configuration not stated) | -18.43
61 | Cc1cccc(-n2ncc3c(=O)n(CCN4CCCCC4)cnc32)c1C | -32.3
62 | O=C(O)C(F)(F)F.O=C(O)C(F)(F)F.O=C(O)c1c(-c2ccncc2)ncc2c1CCN(CC1CCOC1)C2 (configuration not stated) | -34.25
63 | Cc1cnn(C2CN(CC(=O)NCc3ccccn3)C2)c1 | -188.5
64 | Cc1cnc(CN(C)Cc2cc3c(cc2OC(F)F)OCO3)o1 | -25.68
65 | CC(C)CC(C)NC1CCN(c2cccc(-c3cscn3)c2)CC1 (configuration not stated) | 51.64
66 | COc1ccc(-c2ccccc2CCN)c(OC)c1OC | 81.6
67 | Cc1cnc(N2CC[C@@H]3OC(COCC(=O)N(C)C)CC[C@@H]32)nc1.O=C(O)C(F)(F)F (some centres not stated) | -36.79
